From PubChem BioAssay (NCI)
This is part of a sample that, as a whole, favours compounds with a hit. Of some 79,000 tested, about 15% had one in any assay. A number with no mark means an inactive call. Calls of active or inactive are those of the source. No stated cut-off is given here; in the data, active means growth inhibition above about 70%; inactive means the rest.

Test: NCI Yeast Anticancer Drug Screen. Data for the mlh1 rad18 strain (AID 175)
Conditions: S. cerevisiae mlh1 rad18 strain growth inhibition; at 50.0 µM; active compounds read high
In short: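 Cells of a genetically altered yeast strain, deficient in DNA damage repair, were treated with compound. Their growth was then compared with that of vehicle-treated cultures to give inhibition.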

SMILES | growth inhibition
N#CNC(=Nc1ccccc1)[N](C#N)[Sn]([c]1ccccc1)([c]1ccccc1)[c]1ccccc1 | 98.6% (active)
Cc1cc(Br)cc(C)c1NC(=O)C(=O)CC(=O)c1sc(-n2nc(-c3ccccc3)cc2-c2ccccc2)nc1C | 15.7%
COc1ccccc1C1c2cc3c(cc2OC(O)(CO)C1C(=O)O)OCO3 (stereo not given) (tested in a mixture with another compound) | -3.15%
N/C(=N\OC(=O)Nc1ccc(CSc2ccc(Cl)cc2)o1)c1ccccn1 | -31.6%
COc1cc2c(c(O)c1OC)C(=O)[C@@H]1CCC(=O)N1C2c1ccccc1 (stereo not given in full) | -18.4%
CC(C)OC(=O)N1CCCC1 | -17.4%
COC1=CC(=O)c2ccccc2C1(CCC=C(C)C)C1=NC(C)(C)CO1 (stereo not given) | -11.6%
CC(C#N)(CCl)OS(=O)(=O)CCCl (stereo not given) | 25.4%
COc1ccc(C(C)Nc2cc(OC)c(OC)c(OC)c2)cc1 (stereo not given) | -15.1%
c1cc2c3c(c1)ccc1ccc4cccc(c4c13)O2 | -47.9%
CCCCCCCN1C=CCC(S(=O)(=O)N2CCOCC2)=C1 | -2%
O=c1c2cc([N+](=O)[O-])ccc2sc2ccsc12 | 11.9%
COc1cc([C@@H]2c3cc4c(cc3[C@](C)(O)[C@H]3COC(=O)[C@H]23)OCO4)cc(OC)c1OC | 11%
CC(C)(/C=N\O)NO | -0.9%
CN(C)c1nc(OC2C(C3COC(C)(C)O3)OC3OC(C)(C)OC32)nc(N(C)C)n1 (stereo not given) | 2.15%
CSc1c(S(C)=O)[nH]c2cc(Br)cc(Br)c12 (stereo not given) | 85.2% (active)
Cc1ccc2cccc(CCOC(=O)c3ccc([N+](=O)[O-])cc3)c2c1 | 4.7%
CCOc1ccc(N=Cc2cc(Br)ccc2O)cc1 | -13.4%
CCOC(=O)C1(c2ccccc2)CCNC(=O)CC1 (stereo not given) | 8.6%
CN(C)Cc1cc(N=Nc2ccccc2Cl)cc(CN(C)C)c1O | -13.4%

SMILES | growth inhibition
CN(/N=C\c1ccc2ccccc2c1)C1=NCCCCN1 | 1.6%
Cc1cccc(-c2c3ccccc3cc3ccccc23)c1 | 11.6%
CCOC(=O)C1=C(Nc2ccc(Cl)cc2Cl)OC/C1=N\NS(=O)(=O)c1ccc(C)cc1 | 3.3%
COc1cc2c(C)cc(=O)oc2c(OCC(O)CN2CCCC2)c1OC (stereo not given) | -5.25%
CCOC(=O)C(C(=O)OCC)C(C(=O)OCC)(C(=O)OCC)C(C(=O)OCC)C(=O)OCC | -19.9%
Nc1ccnc2n[nH]nc12 | -26.8%
CC1(N)CCC(C(C)(C)N)CC1 (stereo not given) | 8.8%
CC1=C(CCC(C)CO)OC2CC3C4CC=C5CC(O)CCC5(C)C4CCC3(C)C12 (stereo not given) | 0.85%
C/C(CC(=O)Nc1ccccn1)=N\c1ccccn1 | 9.95%
O=C(/C=C/c1ccc2c(c1)OCO2)NCc1ccco1 | -34.9%
O=c1[nH]c(=S)[nH]c2[nH]ccc12 | -4.4%
Cc1cnc2c(C)ccc([N+](=O)[O-])c2c1NCCCN(C)C | 52%
CCCC1(CCC)NC(=O)N(CC(N)=O)C1=O | 16.1%
COC(=O)c1nn(-c2ccccc2)c2nc3ccccc3c-2c1C(=O)OC | 36.5%
O=C1OCc2cccc3c2-c2c1cccc2C(=O)OC3 | 6.7%
CC(C)/C=C1\CCC(CN2CCCC2)C1=O (stereo not given) | 63.5%
NCCn1ccnc1 | 1.4%
S=C1SCN(c2ccc3c(c2)OCO3)CN1c1ccc2c(c1)OCO2 | -20.1%
O=C(/C=C/c1ccccc1)Nc1ccc([N+](=O)[O-])cc1Cl | 18.5%
CCC(=O)OCCCCCCOC(=O)CC | -5.9%
